Sampled rows, rich in hits. Any-hit rate of the full collection: about 3.7%.
BoNT-A LC inh2 – inhibitors of Botulinum neurotoxin A light chain protease | multiplex microsphere protease substrate cleavage, flow cytometry | actives 0.17% (n = 360,000) | AID 588499 | inhibition, % at 10 µM
MazF activator – increases E. coli MazEF RNase cleavage of RNA. P0AE70. FAM/BHQ RNA-DNA oligo cleavage fluorescence, 5 h. activation, % at 20 µM. actives 0.32% (n = 350,000); in the data active = activation above about 50%
Anthrax LF prot – inhibitors of Bacillus anthracis lethal factor protease; P15917; multiplex microsphere protease cleavage assay, LF; inhibition, % at 10 µM; actives 0.12% (n = 360,000); AID 588501
BoNT F protease – BoNT F light chain protease inhibition; actives 0.22% (n = 360,000); inhibition, % at 10 µM; AID 588497; Multiplex microsphere protease cleavage assay, flow cytometry; in the data active = inhibition above about 35%, passing the limit was not always enough; inconclusive = no clear call, values can overlap the other calls
Bead autofluor – compound fluorescence in toxin protease inhibitor counterscreen. compound autofluorescence counterscreen, microsphere flow cytometry; active compounds read high. fluorescence intensity (no concentration beside the values). actives 3.1% (n = 360,000); in the data active = fluorescence intensity above about 16000; inconclusive = no clear call, values can overlap the other calls
A number is an active result. Rule as the data show it, unless noted: active = inhibition above about 30%; inconclusive = no clear call, values can overlap the other calls; inactive = below that.

For CCC1(c2ccccc2)NC(=O)N(CC(=O)NNC(=O)COc2ccc(Cl)cc2C)C1=O (stereo unspecified) the results were BoNT-A LC inh2 inactive, MazF activator inactive, Anthrax LF prot inactive, BoNT F protease inactive and Bead autofluor inactive.
Screening O=C(COC(=O)c1cn(-c2ccccc2)nc1-c1cccnc1)NC1CC1 returned BoNT-A LC inh2 inactive, MazF activator inactive, Anthrax LF prot inactive, BoNT F protease inactive and Bead autofluor inactive.
For CN(C)S(=O)(=O)N1CCN(c2ccccc2)CC1 the results were BoNT-A LC inh2 inactive, MazF activator inactive, Anthrax LF prot inactive, BoNT F protease inactive and Bead autofluor inactive.
`O=C(COC(=O)c1cc([N+](=O)[O-])ccc1N1CCOCC1)NCc1ccc(Cl)cc1Cl` gave BoNT-A LC inh2 inactive, MazF activator inactive, Anthrax LF prot inactive, BoNT F protease inactive and Bead autofluor inactive.
`CCC1(C)COC2(OC1)C(=O)Nc1ccccc12` (stereo unspecified) gave BoNT-A LC inh2 inactive, MazF activator inactive, Anthrax LF prot inactive, BoNT F protease inactive and Bead autofluor 20257.
Screening COc1ccc(C2=Nn3c(nnc3-c3ccc(OC)cc3)SC2)cc1 returned BoNT-A LC inh2 inactive, MazF activator inactive, Anthrax LF prot inactive, BoNT F protease inactive and Bead autofluor inactive.
`CCCCC(=O)Nc1ncc(Br)s1` gave BoNT-A LC inh2 inactive, MazF activator inactive, Anthrax LF prot inactive, BoNT F protease inactive and Bead autofluor 21554.
COC(=O)c1sccc1NC(=O)c1ccccc1Br was read as BoNT-A LC inh2 inactive, MazF activator inactive, Anthrax LF prot inactive, BoNT F protease inactive and Bead autofluor inactive.
Screening CCn1nnnc1-c1ccc(OC)c(S(=O)(=O)NCCc2ccccc2)c1 returned BoNT-A LC inh2 inconclusive, MazF activator inactive, Anthrax LF prot inactive, BoNT F protease inactive and Bead autofluor 19509.
CCOC(=O)N1CCN(c2nc3ccccc3nc2C(C#N)C(=O)NCCc2ccccc2)CC1 (stereo unspecified) was read as BoNT-A LC inh2 inactive, MazF activator inactive, Anthrax LF prot inactive, BoNT F protease inactive and Bead autofluor inactive.
C=CCn1c(SCc2cccc(OC)c2)nnc1-c1ccncc1 was read as BoNT-A LC inh2 inactive, MazF activator inactive, Anthrax LF prot inactive, BoNT F protease inconclusive and Bead autofluor inactive.
Screening Cc1ccc(S(=O)(=O)N2CCN(C(=O)CNC(=O)c3ccc(Cl)cc3)CC2)cc1 returned BoNT-A LC inh2 inactive, MazF activator inactive, Anthrax LF prot inactive, BoNT F protease inactive and Bead autofluor inactive.
Screening C[C@@H](OC(=O)c1[nH]cnc1C(=O)NCc1ccc(CNC(=O)OC(C)(C)C)cc1)c1ccccc1 returned BoNT-A LC inh2 inactive, MazF activator inactive, Anthrax LF prot inactive, BoNT F protease inactive and Bead autofluor inactive.
CCC1(C)Cc2c(sc3nnn(Cc4ccccc4Cl)c(=O)c23)CO1 (stereo unspecified) was read as BoNT-A LC inh2 inactive, MazF activator inactive, Anthrax LF prot inactive, BoNT F protease inactive and Bead autofluor 20244.
Screening Cc1cc(C)cc(OCC(=O)OCC(=O)NC2CCCCCCC2)c1 returned BoNT-A LC inh2 inactive, MazF activator inactive, Anthrax LF prot inactive, BoNT F protease inactive and Bead autofluor inactive.
Screening Cc1noc(C)c1CN(C(=S)NC1CC2CCC1C2)c1ccccc1 (stereo unspecified) returned BoNT-A LC inh2 inactive, MazF activator inactive, Anthrax LF prot inactive, BoNT F protease 42.1 and Bead autofluor inactive.
For COc1ccc(CCNC(=O)c2cc(-c3ccccc3OC)on2)cc1OC the results were BoNT-A LC inh2 inconclusive, MazF activator inactive, Anthrax LF prot inactive, BoNT F protease inactive and Bead autofluor 24479.
`O=C(NCC1CCCCC1)c1ccco1` gave BoNT-A LC inh2 inconclusive, MazF activator inactive, Anthrax LF prot inactive, BoNT F protease inactive and Bead autofluor 22013.
Screening Cc1ccc(Cn2nnc3c(=O)[nH]c(C4CCN(C(=O)Cc5cccs5)CC4)nc32)cc1 returned BoNT-A LC inh2 inactive, MazF activator inactive, Anthrax LF prot inactive, BoNT F protease inactive and Bead autofluor inactive.
Screening NC(=O)C1CCCN(CC(=O)Nc2ccccc2C(=O)NC2CC2)C1 (stereo unspecified) returned BoNT-A LC inh2 inactive, MazF activator inactive, Anthrax LF prot inactive, BoNT F protease inactive and Bead autofluor inactive.
`CCC1(C)Cc2c(sc3nnn(CC(=O)Nc4ccccc4)c(=O)c23)CO1` (stereo unspecified) gave BoNT-A LC inh2 inconclusive, MazF activator inactive, Anthrax LF prot inactive, BoNT F protease inactive and Bead autofluor inactive.
COc1ccc(Cc2c(O)nc[nH]c2=O)cc1 was read as BoNT-A LC inh2 inconclusive, MazF activator inactive, Anthrax LF prot inactive, BoNT F protease inactive and Bead autofluor 16832.
For CCCc1ccc(Oc2cc(N3CCOCC3)nc(-c3ccccc3)n2)cc1 the results were BoNT-A LC inh2 inactive, MazF activator inactive, Anthrax LF prot inactive, BoNT F protease inactive and Bead autofluor 23308.
For O=S(=O)(c1cccc(-c2nnc(-c3cccnc3)o2)c1)N1CCCCC1 the results were BoNT-A LC inh2 inconclusive, MazF activator inactive, Anthrax LF prot inactive, BoNT F protease inactive and Bead autofluor 19643.
For CN(C)C(=O)CSc1nnc([C@@H](N)Cc2ccccc2)o1 the results were BoNT-A LC inh2 inactive, MazF activator inactive, Anthrax LF prot inactive, BoNT F protease inactive and Bead autofluor 22809.
`CCCC(=O)Nc1cccc(NC(=O)c2ccc(C)c([N+](=O)[O-])c2)c1` gave BoNT-A LC inh2 inconclusive, MazF activator inactive, Anthrax LF prot inactive, BoNT F protease inactive and Bead autofluor 23307.
`CCCc1cc(-c2n[nH]c(=S)n2-c2cccc(C)c2)cs1` gave BoNT-A LC inh2 inactive, MazF activator inactive, Anthrax LF prot inactive, BoNT F protease inactive and Bead autofluor inactive.
Cc1nc(Nc2ccncc2)c2oc3ccccc3c2n1 was read as BoNT-A LC inh2 inactive, MazF activator inactive, Anthrax LF prot inactive, BoNT F protease inactive and Bead autofluor inactive.
Screening COc1ccc(CCN2CC(C(=O)NCCc3cn[nH]c3)CCC2=O)cc1 (stereo unspecified) returned BoNT-A LC inh2 inactive, MazF activator inactive, Anthrax LF prot inactive, BoNT F protease inactive and Bead autofluor inactive.
For Cc1cccc(C2c3[nH]c4ccccc4c3CCN2C(=O)Cc2n[nH]c(C)n2)n1 (stereo unspecified) the results were BoNT-A LC inh2 inactive, MazF activator inactive, Anthrax LF prot inactive, BoNT F protease inactive and Bead autofluor inactive.
`CCOc1ccc(NC(=S)Nc2cc(-c3ccccc3)[nH]n2)cc1` gave BoNT-A LC inh2 inactive, MazF activator inactive, Anthrax LF prot inactive, BoNT F protease inactive and Bead autofluor 19137.
CCCCOC(=O)c1ccc(NS(=O)(=O)c2cc(-c3nnnn3CC)ccc2OC)cc1 was read as BoNT-A LC inh2 inactive, MazF activator inactive, Anthrax LF prot inactive, BoNT F protease inactive and Bead autofluor inactive.
For CCn1c(C(=O)NCCCN2CCc3ccccc3C2)cc2sccc21 the results were BoNT-A LC inh2 inactive, MazF activator inactive, Anthrax LF prot inactive, BoNT F protease inactive and Bead autofluor 24380.
Screening Cc1ccc(-c2nnn(CC(=O)N(CC(=O)NCC3CCCO3)c3ccc(F)c(Cl)c3)n2)o1 (stereo unspecified) returned BoNT-A LC inh2 inactive, MazF activator inactive, Anthrax LF prot inactive, BoNT F protease inactive and Bead autofluor 25388.

Screening results (PubChem BioAssay)
